From paper PMC7862700, “An all-to-all approach to the identification of sequence-specific readers for epigenetic DNA modifications on cytosine”

Columns and labels:
Assay in all cases: DAPPL (digital affinity profiling via proximity ligation, sequencing); 10 mM Tris-HCl pH 7.5, 50 mM NaCl, 1 mM DTT, 4% glycerol, room temperature, 30 min; GST-TFs on glutathione beads, 16-mer random dsDNA library, 0.1% formaldehyde crosslink after washing; high values mean tight binding
FLI1 = biological target: T1, FLI1 (Homo sapiens, UniProt Q01543 1-452); conditions: protein: recombinant; tags: N-terminal GST; dsDNA, one strand shown
T1 sequence: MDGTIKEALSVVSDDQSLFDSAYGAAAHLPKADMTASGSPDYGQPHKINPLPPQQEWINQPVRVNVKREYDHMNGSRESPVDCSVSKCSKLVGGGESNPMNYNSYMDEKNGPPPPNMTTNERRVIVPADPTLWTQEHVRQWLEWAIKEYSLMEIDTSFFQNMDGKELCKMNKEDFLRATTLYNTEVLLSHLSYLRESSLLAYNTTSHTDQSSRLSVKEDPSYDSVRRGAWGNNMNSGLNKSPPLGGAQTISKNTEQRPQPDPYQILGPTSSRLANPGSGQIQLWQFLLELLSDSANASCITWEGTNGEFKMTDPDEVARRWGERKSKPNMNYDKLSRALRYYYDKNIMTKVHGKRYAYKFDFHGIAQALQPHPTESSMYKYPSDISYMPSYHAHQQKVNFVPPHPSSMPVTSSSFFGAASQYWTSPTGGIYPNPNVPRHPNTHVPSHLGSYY
In short: (§1)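 GST fusions of human transcription factors were expressed in yeast and captured with glutathione beads. Once given DNA barcodes and pooled alongside a tag-only sample, they were incubated for 30 min at room temperature with 200 nmole of a random double-stranded 16-mer DNA library in Tris/NaCl/DTT/glycerol buffer, then washed, crosslinked (0.1% formaldehyde), proximity-ligated, PCR-amplified and sequenced on an Illumina NextSeq500. The binding signal of each hexamer is its read frequency for a factor divided by its frequency for the tag-only sample.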

ELK1 = biological target: T2, ELK1 (Homo sapiens, UniProt P19419 1-428); conditions: protein: recombinant; tags: N-terminal GST; dsDNA, one strand shown
T2 sequence: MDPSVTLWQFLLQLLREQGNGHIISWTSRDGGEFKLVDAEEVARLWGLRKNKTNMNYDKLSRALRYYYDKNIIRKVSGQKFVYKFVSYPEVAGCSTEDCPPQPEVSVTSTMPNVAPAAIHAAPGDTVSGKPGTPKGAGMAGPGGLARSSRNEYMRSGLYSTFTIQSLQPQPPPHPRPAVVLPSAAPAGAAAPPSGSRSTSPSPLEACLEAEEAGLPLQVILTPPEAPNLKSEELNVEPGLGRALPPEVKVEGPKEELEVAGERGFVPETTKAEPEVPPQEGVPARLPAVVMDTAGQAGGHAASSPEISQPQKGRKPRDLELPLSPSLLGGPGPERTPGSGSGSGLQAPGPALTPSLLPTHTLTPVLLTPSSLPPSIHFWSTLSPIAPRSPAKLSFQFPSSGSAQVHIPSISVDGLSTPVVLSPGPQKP
In short: as §1

GABPA = biological target: T3, GABPA (Homo sapiens, UniProt Q06546 1-454); conditions: protein: recombinant; tags: N-terminal GST; dsDNA, one strand shown
T3 sequence: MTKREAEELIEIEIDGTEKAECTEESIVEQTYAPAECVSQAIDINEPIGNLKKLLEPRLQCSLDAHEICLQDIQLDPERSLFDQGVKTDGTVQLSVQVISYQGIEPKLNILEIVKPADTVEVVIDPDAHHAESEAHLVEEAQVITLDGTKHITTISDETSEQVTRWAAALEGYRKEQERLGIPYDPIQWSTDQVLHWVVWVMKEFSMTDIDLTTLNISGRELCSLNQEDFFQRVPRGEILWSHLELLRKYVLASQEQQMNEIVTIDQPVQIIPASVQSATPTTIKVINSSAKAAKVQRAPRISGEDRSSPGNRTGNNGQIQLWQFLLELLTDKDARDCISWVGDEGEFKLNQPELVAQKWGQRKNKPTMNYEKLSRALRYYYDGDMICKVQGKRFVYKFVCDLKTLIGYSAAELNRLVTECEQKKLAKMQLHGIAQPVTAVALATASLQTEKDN
In short: as §1

ERG = biological target: T4, ERG (Homo sapiens, UniProt P11308 1-479); conditions: protein: recombinant; tags: N-terminal GST; dsDNA, one strand shown
T4 sequence: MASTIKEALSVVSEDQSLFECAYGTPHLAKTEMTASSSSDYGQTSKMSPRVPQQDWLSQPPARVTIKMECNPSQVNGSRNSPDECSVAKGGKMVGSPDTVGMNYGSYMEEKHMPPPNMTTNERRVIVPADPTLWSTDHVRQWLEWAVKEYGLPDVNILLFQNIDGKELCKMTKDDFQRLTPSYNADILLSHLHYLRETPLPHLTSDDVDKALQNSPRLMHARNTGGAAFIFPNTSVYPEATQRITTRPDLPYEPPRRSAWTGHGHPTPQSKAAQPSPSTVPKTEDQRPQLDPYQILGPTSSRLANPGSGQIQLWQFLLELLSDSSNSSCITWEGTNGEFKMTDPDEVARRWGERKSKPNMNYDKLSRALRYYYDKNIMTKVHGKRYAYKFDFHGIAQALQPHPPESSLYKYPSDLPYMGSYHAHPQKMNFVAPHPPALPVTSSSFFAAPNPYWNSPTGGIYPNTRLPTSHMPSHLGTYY
In short: as §1

ELF1 = ELF1 (Homo sapiens, UniProt P32519 1-619); conditions: protein: recombinant; tags: N-terminal GST; dsDNA, one strand shown
Sequence of ELF1 (P32519 whole entry): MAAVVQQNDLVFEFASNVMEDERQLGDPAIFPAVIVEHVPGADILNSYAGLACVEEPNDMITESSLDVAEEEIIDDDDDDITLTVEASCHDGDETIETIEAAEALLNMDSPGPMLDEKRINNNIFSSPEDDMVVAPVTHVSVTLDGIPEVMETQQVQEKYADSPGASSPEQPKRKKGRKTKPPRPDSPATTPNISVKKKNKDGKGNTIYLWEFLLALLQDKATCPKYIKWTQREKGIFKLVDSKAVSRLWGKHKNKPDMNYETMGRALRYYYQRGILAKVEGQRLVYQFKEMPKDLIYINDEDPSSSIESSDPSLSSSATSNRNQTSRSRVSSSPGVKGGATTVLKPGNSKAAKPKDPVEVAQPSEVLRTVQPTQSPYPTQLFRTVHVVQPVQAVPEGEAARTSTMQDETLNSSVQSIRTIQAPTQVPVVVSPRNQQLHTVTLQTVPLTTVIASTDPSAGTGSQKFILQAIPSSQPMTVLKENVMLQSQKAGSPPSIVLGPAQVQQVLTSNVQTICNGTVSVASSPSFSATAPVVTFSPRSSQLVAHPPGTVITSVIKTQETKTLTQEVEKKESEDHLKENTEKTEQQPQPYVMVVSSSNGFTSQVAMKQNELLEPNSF
In short: as §1

EHF = biological target: T5, EHF (Homo sapiens, UniProt Q9NZC4 1-300); conditions: protein: recombinant; tags: N-terminal GST; dsDNA, one strand shown
T5 sequence: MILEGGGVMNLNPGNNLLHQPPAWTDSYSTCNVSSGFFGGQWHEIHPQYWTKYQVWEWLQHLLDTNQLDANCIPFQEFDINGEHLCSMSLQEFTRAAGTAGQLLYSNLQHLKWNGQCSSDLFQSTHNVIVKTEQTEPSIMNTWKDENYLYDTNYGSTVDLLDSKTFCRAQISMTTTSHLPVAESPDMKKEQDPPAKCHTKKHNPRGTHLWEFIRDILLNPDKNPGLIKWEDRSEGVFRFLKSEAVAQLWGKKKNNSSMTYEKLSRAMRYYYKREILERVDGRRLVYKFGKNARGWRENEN
In short: as §1

SPI1 = SPI1 (Homo sapiens, UniProt P17947 1-270); conditions: protein: recombinant; tags: N-terminal GST; dsDNA, one strand shown
In short: as §1

SPIB = SPIB (Homo sapiens, UniProt Q01892 1-262); conditions: protein: recombinant; tags: N-terminal GST; dsDNA, one strand shown
Sequence of SPIB (Q01892 whole entry): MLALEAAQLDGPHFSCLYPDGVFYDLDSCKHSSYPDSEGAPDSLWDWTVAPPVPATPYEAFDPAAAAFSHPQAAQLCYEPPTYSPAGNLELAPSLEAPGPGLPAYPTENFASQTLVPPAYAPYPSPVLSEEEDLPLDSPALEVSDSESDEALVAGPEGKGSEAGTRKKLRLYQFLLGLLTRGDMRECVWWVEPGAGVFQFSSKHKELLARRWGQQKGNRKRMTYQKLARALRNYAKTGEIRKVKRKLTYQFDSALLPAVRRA
In short: as §1

ELK3 = biological target: T6, ELK3 (Homo sapiens, UniProt P41970 1-407); conditions: protein: recombinant; tags: N-terminal GST; dsDNA, one strand shown
T6 sequence: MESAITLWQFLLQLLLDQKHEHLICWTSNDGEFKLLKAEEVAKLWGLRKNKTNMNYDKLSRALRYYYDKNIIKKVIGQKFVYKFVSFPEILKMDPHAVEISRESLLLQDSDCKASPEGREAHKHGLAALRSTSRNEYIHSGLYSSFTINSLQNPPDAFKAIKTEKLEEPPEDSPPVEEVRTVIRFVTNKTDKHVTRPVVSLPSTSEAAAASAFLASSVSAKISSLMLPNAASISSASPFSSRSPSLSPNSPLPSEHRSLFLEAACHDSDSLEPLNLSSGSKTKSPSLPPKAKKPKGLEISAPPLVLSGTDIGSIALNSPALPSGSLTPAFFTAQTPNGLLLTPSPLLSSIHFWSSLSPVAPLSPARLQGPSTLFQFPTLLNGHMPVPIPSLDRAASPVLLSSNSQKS
In short: as §1

FEV = biological target: T7, FEV (Homo sapiens, UniProt Q99581 1-238); conditions: protein: recombinant; tags: N-terminal GST; dsDNA, one strand shown
T7 sequence: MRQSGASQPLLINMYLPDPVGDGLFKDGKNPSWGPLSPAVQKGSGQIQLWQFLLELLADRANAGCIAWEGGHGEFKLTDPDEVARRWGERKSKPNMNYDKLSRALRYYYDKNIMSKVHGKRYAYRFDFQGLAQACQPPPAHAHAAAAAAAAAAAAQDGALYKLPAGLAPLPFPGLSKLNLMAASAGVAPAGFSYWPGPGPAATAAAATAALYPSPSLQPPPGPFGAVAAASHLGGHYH
In short: as §1

ETV5 = ETV5 (Homo sapiens, UniProt P41161 1-510); conditions: protein: recombinant; tags: N-terminal GST; dsDNA, one strand shown
Sequence of ETV5 (P41161 whole entry): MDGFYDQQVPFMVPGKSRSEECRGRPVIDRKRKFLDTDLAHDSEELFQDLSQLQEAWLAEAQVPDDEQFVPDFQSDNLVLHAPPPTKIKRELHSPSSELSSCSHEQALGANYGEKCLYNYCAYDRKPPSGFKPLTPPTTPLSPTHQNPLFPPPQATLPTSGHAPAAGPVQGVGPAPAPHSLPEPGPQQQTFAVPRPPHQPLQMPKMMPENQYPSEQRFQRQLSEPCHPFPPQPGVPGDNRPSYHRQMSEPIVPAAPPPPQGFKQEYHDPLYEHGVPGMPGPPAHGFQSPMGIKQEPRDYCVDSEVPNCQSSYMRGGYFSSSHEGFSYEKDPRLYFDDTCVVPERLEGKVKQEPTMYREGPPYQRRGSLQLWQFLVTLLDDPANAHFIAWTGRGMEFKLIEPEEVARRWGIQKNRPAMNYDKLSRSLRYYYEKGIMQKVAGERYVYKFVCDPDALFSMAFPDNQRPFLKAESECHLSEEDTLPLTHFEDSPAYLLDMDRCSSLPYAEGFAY
In short: as §1

HSF1 = HSF1 (Homo sapiens, UniProt Q00613 1-529); conditions: protein: recombinant; tags: N-terminal GST; chain copies: 3; dsDNA, one strand shown
Sequence of HSF1 (Q00613 whole entry): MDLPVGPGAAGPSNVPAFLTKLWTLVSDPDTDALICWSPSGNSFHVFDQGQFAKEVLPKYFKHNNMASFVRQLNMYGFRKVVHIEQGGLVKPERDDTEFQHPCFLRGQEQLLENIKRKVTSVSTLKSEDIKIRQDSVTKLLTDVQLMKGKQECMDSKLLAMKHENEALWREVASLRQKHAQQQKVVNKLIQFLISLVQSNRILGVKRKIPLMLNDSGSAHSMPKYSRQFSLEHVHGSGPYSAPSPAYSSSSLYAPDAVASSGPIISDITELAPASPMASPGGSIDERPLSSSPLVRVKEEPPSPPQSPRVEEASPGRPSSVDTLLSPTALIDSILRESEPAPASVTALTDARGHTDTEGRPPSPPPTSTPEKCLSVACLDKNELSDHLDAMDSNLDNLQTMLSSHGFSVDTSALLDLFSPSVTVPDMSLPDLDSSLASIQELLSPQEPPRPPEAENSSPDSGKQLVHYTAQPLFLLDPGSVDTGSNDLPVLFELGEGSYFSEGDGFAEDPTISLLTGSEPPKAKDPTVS
In short: as §1

SPIC = biological target: T8, SPIC (Homo sapiens, UniProt Q8N5J4 1-248); conditions: protein: recombinant; tags: N-terminal GST; dsDNA, one strand shown
T8 sequence: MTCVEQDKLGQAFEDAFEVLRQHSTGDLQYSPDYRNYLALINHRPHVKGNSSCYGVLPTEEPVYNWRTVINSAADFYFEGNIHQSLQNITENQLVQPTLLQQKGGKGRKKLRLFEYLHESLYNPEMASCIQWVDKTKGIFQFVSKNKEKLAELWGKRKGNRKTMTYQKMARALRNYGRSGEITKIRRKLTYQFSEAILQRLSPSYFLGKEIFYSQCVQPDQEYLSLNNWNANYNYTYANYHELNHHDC
In short: as §1

ELF4 = ELF4 (Homo sapiens, UniProt Q99607 1-663); conditions: protein: recombinant; tags: N-terminal GST; dsDNA, one strand shown
Sequence of ELF4 (Q99607 whole entry): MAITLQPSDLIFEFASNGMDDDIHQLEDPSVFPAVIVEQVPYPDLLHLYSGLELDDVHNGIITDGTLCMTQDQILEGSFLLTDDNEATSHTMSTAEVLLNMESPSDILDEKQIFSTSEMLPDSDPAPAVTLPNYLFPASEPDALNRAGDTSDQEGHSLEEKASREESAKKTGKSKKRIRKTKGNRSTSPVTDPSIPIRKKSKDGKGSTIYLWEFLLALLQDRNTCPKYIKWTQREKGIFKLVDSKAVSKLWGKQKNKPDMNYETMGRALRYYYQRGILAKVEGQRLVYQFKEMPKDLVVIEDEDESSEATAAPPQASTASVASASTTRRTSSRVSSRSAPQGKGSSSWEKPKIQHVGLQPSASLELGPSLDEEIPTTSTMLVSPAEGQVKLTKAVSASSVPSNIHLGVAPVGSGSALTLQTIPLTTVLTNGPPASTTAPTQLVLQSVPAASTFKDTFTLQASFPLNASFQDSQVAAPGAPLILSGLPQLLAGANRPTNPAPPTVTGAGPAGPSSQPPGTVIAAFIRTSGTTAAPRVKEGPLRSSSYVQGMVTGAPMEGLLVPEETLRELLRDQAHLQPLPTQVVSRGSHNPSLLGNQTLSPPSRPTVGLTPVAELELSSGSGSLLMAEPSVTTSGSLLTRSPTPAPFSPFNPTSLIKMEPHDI
In short: as §1

ELK4 = biological target: T9, ELK4 (Homo sapiens, UniProt P28324-2 1-405); conditions: protein: recombinant; tags: N-terminal GST; dsDNA, one strand shown
T9 sequence: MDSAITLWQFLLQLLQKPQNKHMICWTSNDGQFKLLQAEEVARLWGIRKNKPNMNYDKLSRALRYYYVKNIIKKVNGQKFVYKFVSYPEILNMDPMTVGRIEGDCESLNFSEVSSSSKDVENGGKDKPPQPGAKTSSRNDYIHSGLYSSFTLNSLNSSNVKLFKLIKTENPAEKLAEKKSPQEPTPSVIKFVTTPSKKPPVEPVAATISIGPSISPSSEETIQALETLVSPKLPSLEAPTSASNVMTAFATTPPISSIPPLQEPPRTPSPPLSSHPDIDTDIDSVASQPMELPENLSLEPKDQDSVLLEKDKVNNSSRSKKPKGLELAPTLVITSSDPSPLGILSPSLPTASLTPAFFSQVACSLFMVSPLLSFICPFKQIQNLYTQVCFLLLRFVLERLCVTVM
In short: as §1

ETV2 = biological target: T10, ETV2 (Homo sapiens, UniProt O00321 1-342); conditions: protein: recombinant; tags: N-terminal GST; dsDNA, one strand shown
T10 sequence: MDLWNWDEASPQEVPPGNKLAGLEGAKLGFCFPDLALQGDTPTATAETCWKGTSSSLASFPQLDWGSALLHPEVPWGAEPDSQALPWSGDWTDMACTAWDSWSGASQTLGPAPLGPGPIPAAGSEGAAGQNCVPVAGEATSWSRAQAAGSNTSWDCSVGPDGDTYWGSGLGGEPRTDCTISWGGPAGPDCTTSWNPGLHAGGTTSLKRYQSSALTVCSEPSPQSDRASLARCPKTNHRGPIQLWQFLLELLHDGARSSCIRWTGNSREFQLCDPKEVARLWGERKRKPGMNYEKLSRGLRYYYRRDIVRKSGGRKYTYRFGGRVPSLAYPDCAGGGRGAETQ
In short: as §1

ELF3 = biological target: T11, ELF3 (Homo sapiens, UniProt P78545 1-371); conditions: protein: recombinant; tags: N-terminal GST; dsDNA, one strand shown
T11 sequence: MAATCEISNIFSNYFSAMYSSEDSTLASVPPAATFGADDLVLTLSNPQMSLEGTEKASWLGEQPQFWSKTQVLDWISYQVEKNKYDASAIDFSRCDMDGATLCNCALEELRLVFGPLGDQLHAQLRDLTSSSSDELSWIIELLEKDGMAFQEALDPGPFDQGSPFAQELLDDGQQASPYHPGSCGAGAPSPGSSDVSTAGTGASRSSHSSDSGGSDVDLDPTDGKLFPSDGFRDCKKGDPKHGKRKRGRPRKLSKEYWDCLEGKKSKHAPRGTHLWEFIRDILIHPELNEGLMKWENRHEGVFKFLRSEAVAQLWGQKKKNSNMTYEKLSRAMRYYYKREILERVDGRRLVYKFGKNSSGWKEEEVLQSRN
In short: as §1

CRX = CRX (Homo sapiens, UniProt O43186 1-299); conditions: protein: recombinant; tags: N-terminal GST; dsDNA, one strand shown
Sequence of CRX (O43186 whole entry): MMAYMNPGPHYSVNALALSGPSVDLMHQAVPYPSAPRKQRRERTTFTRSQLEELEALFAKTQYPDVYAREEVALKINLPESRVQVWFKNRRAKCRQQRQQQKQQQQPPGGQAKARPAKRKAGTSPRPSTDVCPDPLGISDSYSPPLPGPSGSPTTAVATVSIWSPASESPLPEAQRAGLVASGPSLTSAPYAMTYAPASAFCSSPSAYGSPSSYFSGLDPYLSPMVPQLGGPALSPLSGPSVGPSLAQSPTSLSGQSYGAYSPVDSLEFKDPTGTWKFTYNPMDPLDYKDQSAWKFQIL
In short: as §1

ETV1 = ETV1 (Homo sapiens, UniProt P50549 1-477); conditions: protein: recombinant; tags: N-terminal GST; dsDNA, one strand shown
Sequence of ETV1 (P50549 whole entry): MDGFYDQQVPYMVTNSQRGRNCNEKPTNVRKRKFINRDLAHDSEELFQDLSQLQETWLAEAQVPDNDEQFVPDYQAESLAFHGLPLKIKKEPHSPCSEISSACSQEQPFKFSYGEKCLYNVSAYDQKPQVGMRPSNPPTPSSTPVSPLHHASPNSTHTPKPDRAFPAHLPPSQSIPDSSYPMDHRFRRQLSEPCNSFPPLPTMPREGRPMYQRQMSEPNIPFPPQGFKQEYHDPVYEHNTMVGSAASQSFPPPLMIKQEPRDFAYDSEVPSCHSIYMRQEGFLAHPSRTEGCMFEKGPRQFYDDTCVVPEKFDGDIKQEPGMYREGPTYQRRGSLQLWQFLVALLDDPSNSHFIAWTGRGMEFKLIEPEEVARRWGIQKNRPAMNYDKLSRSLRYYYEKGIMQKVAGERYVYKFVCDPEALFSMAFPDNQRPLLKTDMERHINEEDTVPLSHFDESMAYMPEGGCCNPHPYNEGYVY
In short: as §1

CTATTG
binding signal (FLI1): 1.33 fold enrichment (6-mer frequency, TF over GST control)
binding signal (ELK1): 1.33 fold enrichment (6-mer frequency, TF over GST control)
binding signal (GABPA): 1.31 fold enrichment (6-mer frequency, TF over GST control)
binding signal (ERG): 1.3 fold enrichment (6-mer frequency, TF over GST control)
binding signal (ELF1): 1.37 fold enrichment (6-mer frequency, TF over GST control)
binding signal (EHF): 1.28 fold enrichment (6-mer frequency, TF over GST control)
binding signal (SPI1): 1.26 fold enrichment (6-mer frequency, TF over GST control)
binding signal (SPIB): 1.2 fold enrichment (6-mer frequency, TF over GST control)
binding signal (ELK3): 1.23 fold enrichment (6-mer frequency, TF over GST control)
binding signal (FEV): 1.24 fold enrichment (6-mer frequency, TF over GST control)
binding signal (ETV5): 1.31 fold enrichment (6-mer frequency, TF over GST control)
binding signal (HSF1): 1.1 fold enrichment (6-mer frequency, TF over GST control)
binding signal (SPIC): 1.4 fold enrichment (6-mer frequency, TF over GST control)
binding signal (ELF4): 1.28 fold enrichment (6-mer frequency, TF over GST control)
binding signal (ELK4): 1.29 fold enrichment (6-mer frequency, TF over GST control)
binding signal (ETV2): 1.31 fold enrichment (6-mer frequency, TF over GST control)
binding signal (ELF3): 1.39 fold enrichment (6-mer frequency, TF over GST control)
binding signal (CRX): 1.14 fold enrichment (6-mer frequency, TF over GST control)
binding signal (ETV1): 1.36 fold enrichment (6-mer frequency, TF over GST control)
